Compound activity from PubChem BioAssay.
D2 PAM-1: potentiates the human D2 dopamine receptor allosterically; 0.23% of 360,000 active; P14416; DiscoveRx D2 beta-arrestin cells, luminescence, 90 min; 100% = 57 uM dopamine signal; potentiation, % (concentration not given with the values); in the data active = potentiation above about 50%; inconclusive = mostly about 30% to 49%
Target sequence (P14416 whole entry, looked up): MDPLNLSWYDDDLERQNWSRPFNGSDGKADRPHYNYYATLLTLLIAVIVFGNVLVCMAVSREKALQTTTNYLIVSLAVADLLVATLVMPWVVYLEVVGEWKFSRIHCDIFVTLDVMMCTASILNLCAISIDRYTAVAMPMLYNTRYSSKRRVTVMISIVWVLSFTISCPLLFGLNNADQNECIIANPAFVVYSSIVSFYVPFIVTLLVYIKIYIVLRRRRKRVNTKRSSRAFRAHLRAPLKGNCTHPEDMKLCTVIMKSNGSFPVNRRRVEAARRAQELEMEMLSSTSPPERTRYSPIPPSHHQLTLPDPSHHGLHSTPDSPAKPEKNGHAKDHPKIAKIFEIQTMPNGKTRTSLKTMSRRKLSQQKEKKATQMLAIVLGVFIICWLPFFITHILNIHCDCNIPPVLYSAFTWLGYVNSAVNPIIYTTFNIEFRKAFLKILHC
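PathHunter beta-arrestin assay in DiscoveRx D2 cells. Compounds were added with an EC20 of dopamine (50 nM final) for 90 min at 37 deg C. Luminescence was read 1 h after detection reagent, with 57 uM dopamine as the EC100 control.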
D2 antagonist: antagonists of human D2 dopamine receptor | P14416 | HEK293 TREx D2 cells, calcium flux, dopamine EC80 | inhibition, % at 10 µM | 2% of 340,000 active | AID 485344; in the data active = inhibition above about 30%; inactive = below that, where a call was filed; also: 0% is about no effect
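Measurement of antagonist activity uses fluorescent calcium dye in inducible HEK293 T-REx D2 cells: 10 s baseline, compound addition with 180 s read, EC80 dopamine addition with a further 180 s read.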
D2 ag-1: activates the human D2 dopamine receptor; P14416; HEK293 T-REx D2 cells, calcium flux agonist mode; activation, % at 2 µM; 0.53% of 340,000 active;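 active = activation over 3 SD above normal in the single-dose calcium agonist read, cut at about 30% in these data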; also: 0% is about no effect
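In this primary screen, compounds producing a positive calcium signal within 180 s of addition to tetracycline-induced, force-coupled HEK293 Trex D2 cells are flagged; cells are dye-loaded with a no-wash calcium kit beforehand.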
D2 PAM-2: positively modulates the human D2 dopamine receptor allosterically; P14416; HEK293 T-REx D2, calcium flux, EC20 dopamine potentiation; potentiation, % at 10 µM; 0.34% of 340,000 active;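 active = potentiation over 3 SD above the plate norm, cut at about 30% in these data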; also: 0% is about no effect
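Calcium flux readout, no-wash dye, 1 read/s. Inducible HEK293 Trex D2 line, overnight 30 C. Compound alone 180 s (agonist flags), then EC20 dopamine, another 180 s to score potentiation.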
D2 ag-2: agonists of human D2 dopamine receptor (beta-arrestin) | AID 624465 | DiscoveRx PathHunter D2 beta-arrestin, luminescence, 90 min; 100% = 57 uM dopamine signal | activation, % (concentration not given with the values) | 0.084% of 360,000 active | P14416; in the data active = activation above about 40%; inconclusive = between about 15% and that limit
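DiscoveRx PathHunter D2 beta-arrestin cells (2,100/well) attached overnight, then compound-stimulated 90 min at 37 C in HBSS/10 mM HEPES/0.1% Tween-20 buffer; beta-galactosidase complementation read by luminescence after 1 h at ambient temperature. Dopamine 57 uM final (EC100) as control.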
An asterisk follows results filed as active; ? = inconclusive; nt = no result given. Shown are actives, neighbours in structure and some others; about 2.4% of the full set was active somewhere.

SMILES	D2 PAM-1	D2 antagonist	D2 ag-1	D2 PAM-2	D2 ag-2
CCc1cccc(CC)c1NC(=O)c1c(C)oc2ccc(O)c(CN3CCN(C)CC3)c12	nt	nt	-0.3	-1.1	nt
O=C(c1ccco1)N1CCN(C(c2cccs2)c2nnnn2C2CCCC2)CC1 (stereo not drawn)	-8.1	7.2	-0.4	-5.6	0.8
CC1CCN(CCCCOc2cccc(C(C)C)c2)CC1	-11.9	58.2*	-0.3	-29.3	-0.4
CCN(CC)CCn1c(NCc2cccc(OC)c2)nc2ccccc21	-38.9	44.4*	0.2	-19.3	-5.5
Cc1ccc(-c2nc3c(c(=O)c4ccccc4n3C)c(=O)n2Cc2ccco2)cc1	7.6	35.6*	4.1	11.5	3.7
C=CCc1cc(Cl)ccc1OCCOCCNCCOC	-15.7	4.0	0.8	-20.1	-3.4
COc1ccc(S(=O)(=O)NNc2nc(C)cc(C)n2)cc1Br	-22.2	52.4*	-0.3	-12.8	-10.5
COc1ccc(-c2nnc(NC(=O)c3ccccc3C)o2)cc1	-2.1	51.4*	-0.8	-1.3	-3.3
CCOC(=O)C1CCN(C(=O)Cn2c(=O)oc3cc(S(=O)(=O)N4CCC(C)CC4)ccc32)CC1	nt	nt	-0.9	-2.2	nt
COc1ccc(S(=O)(=O)Nc2cccc(N(C)S(C)(=O)=O)c2)cc1Br	14.7	-6.8	0.9	-4.2	-1.3
O=C(Nc1ccc(S(=O)(=O)NC2=NCCCCC2)cc1)c1cccs1	1.1	nt	nt	nt	-2.6
Cc1cc2oc(C(=O)Nc3cccc(-c4nc5ccccc5o4)c3)c(C)c2cc1C	nt	nt	-1.4	-2.3	nt
COc1cc(N)c(Cl)cc1C(=O)OCC(=O)NCc1cccs1	-4.6	nt	nt	nt	-0.9
Cc1ccc(SCCOCCN2CCc3ccccc3C2)cc1	-20.7	75.0*	-1.1	-24.4	-4.8
O=C(NCc1ccccc1)c1ccc2c(c1)C(=O)N(CC1CCCO1)C2=O (stereo not drawn)	-4.6	31.0*	-0.9	-9.9	3.5
C#CCN(C)Cc1ccccc1	-8.9	31.9*	-1.6	6.8	4.0
O=C(Nc1cccc(Cl)c1)c1ccc2nc(CCc3ccccc3)oc2c1	nt	nt	1.7	-3.5	nt
CCCN1C(=O)CN(C2CCCCCC2)C(=O)C1c1ccc(OCC)c(OC)c1 (stereo not drawn)	nt	nt	-0.3	16.6	nt
CCc1nc2c(c(=O)c3ccccc3n2C)c(=O)n1C1CCCCCC1	-13.1	24.8	58.5*	-9.8	-1.0
CC1(C)CC(=O)c2sc(NS(=O)(=O)c3ccc([N+](=O)[O-])cc3)nc2C1	53.7*	3.5	0.2	-5.1	-1.1
COc1ccc(C)cc1NC(=O)C(NS(=O)(=O)c1cccc2nsnc12)c1ccccc1 (stereo not drawn)	nt	nt	-0.2	-6.6	nt
Cc1cc(C)cc(NC(=O)CSc2nc3nc(C)cc(C)c3c(=O)[nH]2)c1	1.7	34.6*	0.6	-2.5	0.9
O=c1c(O)c(-c2cccs2)oc2ccc(Cl)cc12	1.3	51.4*	93.1*	-24.4	0.9
O=C(/C=C/c1ccccc1)N1CCN(Cc2cc(=O)n3nc(-c4ccccc4)sc3n2)CC1	nt	nt	12.7	1.0	nt
COc1ccc(CNc2nc3c(c(=O)n(C)c(=O)n3C)n2Cc2ccccc2Cl)cc1	nt	nt	-0.3	-3.5	nt
SMILES	D2 PAM-1	D2 antagonist	D2 ag-1	D2 PAM-2	D2 ag-2
COc1ccc(Cl)cc1C(=O)NCCCN1CCOCC1	-11.1	-14.3	-0.3	-3.1	0.6
CC1CC(=O)C2=C(C1)Nc1ncnn1C2c1ccccc1 (stereo not drawn)	-4.4	8.5	0.7	34.2*	-2.2
Cc1cc(NC(=O)CCN2CCC(C)CC2)ccc1Br	-66.3	39.1*	0.6	-11.1	-3.3
COc1cc(OC)cc(-n2c(=O)c3ccccc3n(Cc3ccccc3C#N)c2=O)c1	nt	nt	0.2	13.2	nt
O=C1C=C(Nc2ccc(Cl)cc2)CC(c2ccc(Cl)cc2)C1 (stereo not drawn)	-27.7	47.7*	-1.9	28.0	-1.2
Cc1ccc(S(=O)(=O)Nc2ccc(Cl)cc2)cc1NC(=O)c1cc2c(s1)CCCC2	72.1*	-8.9	0.6	6.7	7.8
O=C(Cn1ccc([N+](=O)[O-])n1)N1CCc2ccccc21	2.9	2.2	0.4	-5.9	5.5
COc1cc(Br)cc(/C=N/N(CCO)C2=NS(=O)(=O)c3ccccc32)c1OC	-23.4	38.0*	-1.6	-26.2	-3.3
O=S(=O)(c1ccc2nc(Nc3ccc(Br)cc3F)ccc2c1)N1CCCCC1	nt	nt	1.1	4.3	nt
N#C/C(=C/c1ccc(N2CCOCC2)o1)C(=O)NC1CCCCC1	-17.1	5.0	17.7	4.7	-19.2
O=C(Cn1c2[n+](c3ccc(C(F)(F)F)cc31)CCCCC2)c1cccc([N+](=O)[O-])c1	-20.5	35.3*	0.6	-22.1	-7.6
CCN(CC)CCOC(=O)c1ccc(NC(=O)c2cc3c(=O)n(CC)c4ccccc4c3s2)cc1	nt	nt	nt	15.9	nt
O=C(NCCN1CCN(c2ccccc2)CC1)Nc1cccc(Br)c1	-8.1	2.1	-1.3	-1.6	-2.3
O=S(=O)(c1ccc(Cl)cc1)N(CCCN1CCOCC1)Cc1cccs1	-18.5	42.8*	-0.2	-24.3	2.7
NC(=O)C1CCN(C(=O)COc2ccc3c4c(c(=O)oc3c2)CCCC4)CC1	-26.2	30.8*	1.6	7.5	-5.6
CCn1nc(C)c2c(-c3ccccc3)cc(=O)n(C(C)C(=O)NCc3ccc(C)cc3)c21 (stereo not drawn)	nt	nt	-0.1	nt	nt
COc1cccc(Cn2c(CNS(=O)(=O)c3ccc(F)c(Cl)c3)nc3cccnc32)c1	nt	nt	nt	8.8	nt
CC1CCCCN1C(=O)c1cccc(NC(=O)c2ccccc2)c1 (stereo not drawn)	-9.0	36.5*	-1.0	-2.5	-4.0
CCN(Cc1nc(-c2ccc(OC)c(OC)c2)no1)C(=O)c1ccc2c(c1)OCO2	-9.9	37.4*	0.5	3.2	-3.2
CCOCCCNC(=O)C(c1ccc(Cl)cc1)N(Cc1ccc2c(c1)OCO2)C(=O)c1ccccc1O (stereo not drawn)	nt	nt	0.5	-2.2	nt
O=C(O)CCc1ccc(-c2cccs2)n1CCC(=O)O	9.6	-0.6	0.7	8.2	-3.6
COc1ccc(C(=S)N2CCCC2)cc1	-7.2	-27.4	-0.2	42.8*	-0.1
COc1ccc(NS(=O)(=O)c2cccc(C(=O)NC3CCN(Cc4ccccc4)CC3)c2)cc1	-24.0	16.0	0.4	-7.5	-0.7
CCOc1ccc(OCCSc2ccc(S(=O)(=O)N3CCN(C)CC3)cn2)cc1	0.9	30.3*	0.5	-1.1	-1.7
CCn1c(=O)c2ccccc2n(CC(=O)NC2CCCCC2)c1=O	0.2	41.7*	0.6	-1.0	0.2
